Measurements taken from PubChem BioAssay (Tox21).
Records with an inconclusive call do not appear. The source made the active and inactive calls. Unless noted, the call rests on the fitted dose curve; in most records, active means well fitted curve in the direction sought with a large enough effect in the repeat runs; inconclusive means weak or mixed curves; inactive means no such curve, though single readings can be large; an effect the other way counts as inactive or inconclusive.

Experiments:
[1] = qHTS assay for small molecule agonists of the p53 signaling pathway (AID 651631; calls by dose curve; further: nearly all actives have a fitted effect of over 15% in size; further: potency means the concentration at half of the fitted maximal effect)
How it was run: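 Quantitative high-throughput format: 4,000 p53RE-bla HCT-116 cells/well, 5 h pre-incubation, 16 h compound exposure at 37 °C, 2 h room-temperature substrate step, fluorescence intensity measured.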

[2] = qHTS assay for small molecules that induce genotoxicity in human embryonic kidney cells expressing luciferase-tagged ATAD5 (AID 651632); further: nearly all actives have a fitted effect of over 15% in size
How it was run: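 Concentration-response screen for ATAD5 upregulation in HEK293T luciferase reporter cells; 16 hr treatment at 37C, then luminescence after 30 min with Amplite at room temperature.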

[3] = qHTS assay for small molecule agonists of the p53 signaling pathway - cell viability (AID 651633; calls by dose curve; further: nearly all actives have a fitted effect of over 30% in size; further: potency means the concentration at half of the fitted maximal effect;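 on activity change, negative = cytotoxicity: p53RE-bla HCT reporter cells with a stable beta-lactamase p53 reporter; series mostly up to about 83 µM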)
How it was run: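 p53RE-bla cells, seeded at 4,000 per well and rested 5 h at 37 C/5% CO2, received compounds in DMSO for 16 h at 37 C. CellTiter-Glo was then added, and luminescence was read after 30 min at room temperature to gauge cytotoxicity.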

[4] = qHTS assay for small molecule disruptors of the mitochondrial membrane potential - cell viability (AID 720634; calls by dose curve; further: nearly all actives have a fitted effect of over 20% in size; further: potency means the concentration at half of the fitted maximal effect;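 on activity change, negative = cytotoxicity: human HepG2 liver cancer cells; series mostly up to about 83 µM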)
How it was run: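 In this qHTS format, HepG2 cells plated overnight were pinned with compound, incubated 1 hr, and assayed for ATP luminescence with CellTiter-Glo after m-MPI dye addition.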

[5] = qHTS assay for small molecule disruptors of the mitochondrial membrane potential (AID 720635); further: potency means the concentration at half of the fitted maximal effect
How it was run: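 HepG2 cells (2,000/well) attached overnight at 37C, then took compound for 1 hr at 37C, 5% CO2. Mito-MPS dye was added for 30 min; fluorescence was read at 490/535 nm (monomers) and 540/590 nm (aggregates).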

[6] = qHTS assay to test for compound auto fluorescence at 590 nm (red) in HepG2 cells (AID 720674)
How it was run: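 Intrinsic compound fluorescence in the red window (Ex/Em 540/590 nm) is measured in attached HepG2 cells exposed for 1 hr, DMSO vehicle as baseline, benchmarked to Rose Bengal sodium.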

[7] = qHTS assay to test for compound auto fluorescence at 535 nm (green) in HepG2 cells (AID 720675)
[8] = qHTS assay to test for compound auto fluorescence at 460 nm (blue) in HEK293 cells (AID 720678)
How it was run: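 After cell attachment (4-5 hr, 37C), compounds were pinned onto HEK293 monolayers in 10% dialyzed FBS medium. The blue channel (405/460 nm) was read following overnight culture. Equivalency was calculated against triamterene.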

[9] = qHTS assay to test for compound auto fluorescence at 590 nm (red) in HEK293 cells (AID 720679)
How it was run: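 Plates of HEK293 cells (10% dialyzed FBS) are treated with 23 nL compound or DMSO vehicle after a 4-5 hr attachment period, incubated overnight at 37C, and read for red fluorescence at 540/590nm.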

[10] = qHTS assay to test for compound auto fluorescence at 535 nm (green) in HEK293 cells (AID 720680)
[11] = qHTS assay to test for compound auto fluorescence at 535 nm (green) in HEK293 cell free culture (AID 720682)
How it was run: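 Measurement is a direct plate read of green fluorescence (485 nm in, 535 nm out) after compound addition to serum-supplemented DMEM lacking cells, with fluorescein used to express intensities.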

[12] = qHTS assay to test for compound auto fluorescence at 590 nm (red) in HEK293 cell free culture (AID 720683)
How it was run: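 Tox21 10K library compounds were pinned into cell-free DMEM with 10% FBS and fluorescence was read at excitation 540 nm. Activity is expressed as Rose Bengal sodium equivalency.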

[13] = qHTS assay to test for compound auto fluorescence at 590 nm (red) in HepG2 cell free culture (AID 720684)
How it was run: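 Ex 540 / Em 590 nm read of compound in cell-free MEM (10% FBS). Rose Bengal sodium reference.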

[14] = qHTS assay to test for compound auto fluorescence at 460 nm (blue) in HepG2 cell free culture (AID 720685)
How it was run: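 Cell-free plates of MEM plus 10% FBS received 23 nL compound or DMSO vehicle; blue-channel (405/460 nm) intensity scored against triamterene as reference fluorophore.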

[15] = qHTS assay to test for compound auto fluorescence at 535 nm (green) in HepG2 cell free culture (AID 720686)
[16] = biological target: Glucocorticoid receptor (Homo sapiens) (UniProt P04150); assay: qHTS assay to identify small molecule agonists of the glucocorticoid receptor (GR) signaling pathway (AID 720691; active means well fitted activation curve with a large enough effect in the signal ratio in the repeat runs, not every such curve was filed as active; the % refers to the signal ratio)
How it was run: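 Measures GR pathway activation through a GRE-beta-lactamase reporter stably integrated in HeLa cells, with 18 h compound treatment at 37 C and fluorescence detection using a FRET substrate.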

[17] = biological target: Glucocorticoid receptor (Homo sapiens) (UniProt P04150); assay: qHTS assay to identify small molecule antagonists of the glucocorticoid receptor (GR) signaling pathway (AID 720692; active means well fitted inhibition curve with a large enough effect in the signal ratio in the repeat runs, not every such curve was filed as active; the % refers to the signal ratio)
How it was run: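 Tox21 10K library screened in concentration-response for blockade of dexamethasone (5 nM final)-induced GRE-bla reporter activity in HeLa cells; 18 h treatment, fluorescence read.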

[18] = qHTS assay to test for compound auto fluorescence at 460 nm (blue) in HEK293 cell free culture (AID 720681)
How it was run: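 Test compounds were pinned into cell-free culture medium (DMEM with 10% FBS) and fluorescence was read directly at Ex/Em 405/460 nm. Signals were expressed as fluorescence equivalents of triamterene, with DMSO vehicle as control.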

[19] = qHTS assay to test for compound auto fluorescence at 460 nm (blue) in HepG2 cells (AID 720687)
How it was run: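 Cells (2,000/well in MEM with 10% FBS) attached overnight at 37 C, then were exposed to compound or DMSO for 1 hr at 37 C, 5% CO2. Fluorescence read at Ex/Em 405/460 nm, expressed as triamterene-equivalent signal.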

[20] = qHTS assay for small molecules that induce genotoxicity in human embryonic kidney cells expressing luciferase-tagged ATAD5 - cell viability (AID 651634; calls by dose curve; further: nearly all actives have a fitted effect of over 25% in size)
How it was run: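 15.5 hr compound or vehicle exposure of HEK293T cells expressing luciferase-tagged ATAD5 at 37C; live-cell protease activity is read by fluorescence after 30 min of CellTiter-Fluor.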
On the % scale 0 is the no-effect control and ±100 the full control effect.

Sequence of Glucocorticoid receptor (Homo sapiens) (P04150 whole entry, looked up): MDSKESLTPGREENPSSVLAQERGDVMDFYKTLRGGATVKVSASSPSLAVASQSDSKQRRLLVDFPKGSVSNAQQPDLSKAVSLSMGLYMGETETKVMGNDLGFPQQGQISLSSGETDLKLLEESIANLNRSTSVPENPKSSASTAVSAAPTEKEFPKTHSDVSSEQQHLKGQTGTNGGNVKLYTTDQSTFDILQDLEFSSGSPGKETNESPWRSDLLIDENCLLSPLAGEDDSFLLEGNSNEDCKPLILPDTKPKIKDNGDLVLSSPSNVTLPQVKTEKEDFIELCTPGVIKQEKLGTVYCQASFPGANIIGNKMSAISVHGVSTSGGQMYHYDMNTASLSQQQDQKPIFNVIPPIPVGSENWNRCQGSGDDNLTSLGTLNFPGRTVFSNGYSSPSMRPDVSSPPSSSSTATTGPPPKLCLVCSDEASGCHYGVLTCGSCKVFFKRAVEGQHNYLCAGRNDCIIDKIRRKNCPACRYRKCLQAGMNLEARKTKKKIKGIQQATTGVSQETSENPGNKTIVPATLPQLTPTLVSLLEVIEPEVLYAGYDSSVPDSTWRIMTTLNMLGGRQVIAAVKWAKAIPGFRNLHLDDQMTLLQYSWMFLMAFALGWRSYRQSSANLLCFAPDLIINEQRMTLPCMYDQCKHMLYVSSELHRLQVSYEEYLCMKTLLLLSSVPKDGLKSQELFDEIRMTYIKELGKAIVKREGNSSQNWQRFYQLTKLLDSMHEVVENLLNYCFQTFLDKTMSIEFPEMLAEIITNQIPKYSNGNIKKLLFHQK

CC(C)(C)CC(C)(C)c1ccc(Nc2ccc(C(C)(C)CC(C)(C)C)cc2)cc1
inactive: activation [1] -6.72% [at 8.3 µM] | activation [2] 2.9% [at 8.08 µM] | activity change, negative = cytotoxicity [3] -13.1% [at 8.08 µM] | activity change, negative = cytotoxicity [4] 4.18% [at 8.08 µM] | ratio activity, negative = MMP loss [5] 34.3% [at 8.08 µM] | fluorescence, relative to Rose Bengal [6] 0.212% [at 3.72 µM] | fluorescence, % of fluorescein control [7] 0.0549% [at 3.72 µM] | fluorescence, % of triamterene [8] -0.186% [at 3.72 µM] | fluorescence, % of fluorescent control [9] -0.94% [at 3.72 µM] | fluorescence, % of fluorescein [10] -0.0015% [at 3.72 µM] | activity change [11] 0.0494% [at 3.72 µM, active compounds read high] | fluorescence, % of fluorescent control [12] 0.0404% [at 3.72 µM] | fluorescence, % of Rose Bengal [13] 0.189% [at 3.72 µM] | fluorescence, % of fluorescent control [14] 0.0515% [at 3.72 µM] | fluorescence, % of fluorescein control [15] 0.0526% [at 3.72 µM] | activation [16] -1.13% [at 6.9 µM] | activity change, negative = inhibition [17] -25.8% [at 7.04 µM]

Cc1cc(C(C)(C)C)cc(C)c1CC1=NCCN1
inactive: Potency [1] | Potency [2] | Potency [3] | Potency [4] | fluorescence, relative to Rose Bengal [6] 0.379% [at 18.6 µM] | fluorescence, % of fluorescein control [7] 0.0648% [at 18.6 µM] | fluorescence, % of triamterene [8] -0.0052% [at 18.6 µM] | fluorescence, % of fluorescent control [9] 0.279% [at 18.6 µM] | fluorescence, % of fluorescein [10] 0.178% [at 18.6 µM] | fluorescence, % of fluorescent control [18] 0.0078% [at 18.6 µM] | activity change [11] 0.0172% [at 18.6 µM, active compounds read high] | fluorescence, % of Rose Bengal [13] -0.207% [at 18.6 µM] | fluorescence, % of fluorescent control [14] 0.411% [at 18.6 µM] | fluorescence, % of fluorescein control [15] -0.0122% [at 18.6 µM] | fluorescence, % of fluorescent control [19] 0.013% [at 18.6 µM] | Potency [16] | Potency [17]

CCc1oc2ccccc2c1C(=O)c1cc(I)c(O)c(I)c1
active: Potency [1] 23.7 µM | Potency [3] 26.6 µM | Potency [4] 26.6 µM | Potency [5] 2.66 µM
inactive: Potency [2] | Potency [6] | Potency [7] | Potency [8] | Potency [9] | Potency [10] | Potency [18] | Potency [11] | Potency [12] | Potency [13] | Potency [14] | Potency [15] | Potency [19]

COc1ccc(NC(=O)CC(C)=O)cc1
inactive: Potency [1] | Potency [2] | Potency [3] | Potency [4] | Potency [6] | Potency [7] | Potency [8] | Potency [9] | Potency [10] | Potency [18] | Potency [11] | Potency [12] | Potency [13] | Potency [15] | Potency [19]

CCC(=O)OC(=O)CC
inactive: Potency [1] | Potency [2] | Potency [3] | Potency [4] | Potency [6] | Potency [7] | Potency [8] | Potency [9] | Potency [10] | Potency [18] | Potency [11] | Potency [12] | Potency [13] | Potency [14] | Potency [15] | Potency [16] | Potency [17]

O[C@@H]([C@H](O)[C@H](O)CBr)[C@H](O)CBr
inactive: Potency [1] | Potency [2] | Potency [3] | Potency [4] | Potency [5] | Potency [6] | Potency [7] | Potency [8] | Potency [9] | Potency [10] | Potency [18] | Potency [11] | Potency [12] | Potency [13] | Potency [14] | Potency [15] | Potency [19]

OC1CCC(C2CCCCC2)CC1 (stereo unspecified)
inactive: Potency [1] | Potency [2] | Potency [3] | Potency [20] | Potency [6] | Potency [7] | Potency [9] | Potency [10] | Potency [18] | Potency [11] | Potency [12] | Potency [13] | Potency [14] | Potency [15] | Potency [16]

Cc1cccc2cccnc12
inactive: Potency [1] | Potency [2] | Potency [3] | Potency [4] | Potency [5] | Potency [6] | Potency [7] | Potency [8] | Potency [9] | Potency [10] | Potency [18] | Potency [11] | Potency [13] | Potency [14] | Potency [15] | Potency [19]
